Measured values published in the supplement of paper PMC11732987, “Enantioselective OTUD7B fragment discovery through chemoproteomics screening and high-throughput optimisation” (Communications Chemistry, 2025).

Columns and labels:
Assay in all cases: log2 ratio of Biotin-Ahx-Ub-VS probe labelling (fragment/DMSO); higher = less target engagement (more negative = stronger competition), active = hit call of the paper (q ≤ 0.05, log2 ratio ≤ -1)
Conditions in all cases: compound concentration: 200 uM; treatment time: 3 h
USP42 = molecular target: T1, USP42 (UniProt Q9H9J4)
T1 sequence (whole entry): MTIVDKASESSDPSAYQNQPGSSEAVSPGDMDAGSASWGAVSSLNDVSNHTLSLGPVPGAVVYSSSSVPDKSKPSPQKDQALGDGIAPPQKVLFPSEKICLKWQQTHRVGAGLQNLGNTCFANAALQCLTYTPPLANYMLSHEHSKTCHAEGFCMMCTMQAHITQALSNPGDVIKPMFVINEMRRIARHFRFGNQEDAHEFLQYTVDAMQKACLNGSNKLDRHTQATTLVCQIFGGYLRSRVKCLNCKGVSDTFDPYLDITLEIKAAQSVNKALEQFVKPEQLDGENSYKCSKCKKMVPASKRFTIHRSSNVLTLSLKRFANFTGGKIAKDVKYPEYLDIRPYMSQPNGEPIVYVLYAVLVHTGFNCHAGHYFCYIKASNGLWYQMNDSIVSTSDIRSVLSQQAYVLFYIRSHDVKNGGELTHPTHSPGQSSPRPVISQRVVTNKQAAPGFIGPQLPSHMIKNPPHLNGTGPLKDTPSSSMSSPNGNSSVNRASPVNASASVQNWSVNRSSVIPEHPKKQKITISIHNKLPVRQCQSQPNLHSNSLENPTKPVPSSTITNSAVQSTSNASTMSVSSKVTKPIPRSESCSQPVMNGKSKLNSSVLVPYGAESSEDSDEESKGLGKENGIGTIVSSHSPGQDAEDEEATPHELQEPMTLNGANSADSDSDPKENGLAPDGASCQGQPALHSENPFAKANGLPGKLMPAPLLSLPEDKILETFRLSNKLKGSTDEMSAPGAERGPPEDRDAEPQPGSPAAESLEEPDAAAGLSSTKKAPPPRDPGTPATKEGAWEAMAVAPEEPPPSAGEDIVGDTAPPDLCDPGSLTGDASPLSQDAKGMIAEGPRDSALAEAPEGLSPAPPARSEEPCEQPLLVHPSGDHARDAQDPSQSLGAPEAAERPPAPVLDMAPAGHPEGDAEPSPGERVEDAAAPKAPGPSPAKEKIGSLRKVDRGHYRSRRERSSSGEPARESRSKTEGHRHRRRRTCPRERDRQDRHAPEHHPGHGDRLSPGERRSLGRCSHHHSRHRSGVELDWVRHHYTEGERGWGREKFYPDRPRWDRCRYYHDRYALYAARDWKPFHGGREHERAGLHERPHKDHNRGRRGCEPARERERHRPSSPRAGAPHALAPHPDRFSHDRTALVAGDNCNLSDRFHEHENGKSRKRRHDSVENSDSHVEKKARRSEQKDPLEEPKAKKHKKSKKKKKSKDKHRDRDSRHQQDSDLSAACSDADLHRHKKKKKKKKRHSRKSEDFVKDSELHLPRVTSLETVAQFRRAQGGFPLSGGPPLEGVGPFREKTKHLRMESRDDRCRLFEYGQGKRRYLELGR
In short: (§1)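 HEK293T lysate (495 µg per sample, in Tris/CHAPS/IGEPAL buffer with protease inhibitors) was treated in triplicate with fragment at 200 µM or with DMSO for 3 h. It was then treated with Biotin-Ahx-Ub-VS (0.5 µM final) for 1 h. Labelled DUBs were NeutrAvidin-enriched, digested with LysC and trypsin, and run by diaPASEF LC-MS/MS. Spectronaut label-free quantities were global-median-normalised. Values are average log2 ratios fragment/DMSO by unpaired t-test, using proteins with ≥2 unique peptides.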

USP46 = USP46 (UniProt P62068)
USP46, sequence (P62068 whole entry): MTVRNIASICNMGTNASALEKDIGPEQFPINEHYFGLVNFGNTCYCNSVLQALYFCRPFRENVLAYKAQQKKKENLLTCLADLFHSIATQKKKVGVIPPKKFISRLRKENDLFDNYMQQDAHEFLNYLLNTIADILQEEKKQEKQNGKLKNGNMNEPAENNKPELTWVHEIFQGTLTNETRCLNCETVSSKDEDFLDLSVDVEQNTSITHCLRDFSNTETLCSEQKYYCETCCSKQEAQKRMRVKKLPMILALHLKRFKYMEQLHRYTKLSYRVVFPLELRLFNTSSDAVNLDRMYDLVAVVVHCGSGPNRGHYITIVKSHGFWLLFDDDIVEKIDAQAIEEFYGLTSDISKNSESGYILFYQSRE
In short: as §1

USP47 = molecular target: T2, USP47 (UniProt Q96K76)
T2 sequence (whole entry): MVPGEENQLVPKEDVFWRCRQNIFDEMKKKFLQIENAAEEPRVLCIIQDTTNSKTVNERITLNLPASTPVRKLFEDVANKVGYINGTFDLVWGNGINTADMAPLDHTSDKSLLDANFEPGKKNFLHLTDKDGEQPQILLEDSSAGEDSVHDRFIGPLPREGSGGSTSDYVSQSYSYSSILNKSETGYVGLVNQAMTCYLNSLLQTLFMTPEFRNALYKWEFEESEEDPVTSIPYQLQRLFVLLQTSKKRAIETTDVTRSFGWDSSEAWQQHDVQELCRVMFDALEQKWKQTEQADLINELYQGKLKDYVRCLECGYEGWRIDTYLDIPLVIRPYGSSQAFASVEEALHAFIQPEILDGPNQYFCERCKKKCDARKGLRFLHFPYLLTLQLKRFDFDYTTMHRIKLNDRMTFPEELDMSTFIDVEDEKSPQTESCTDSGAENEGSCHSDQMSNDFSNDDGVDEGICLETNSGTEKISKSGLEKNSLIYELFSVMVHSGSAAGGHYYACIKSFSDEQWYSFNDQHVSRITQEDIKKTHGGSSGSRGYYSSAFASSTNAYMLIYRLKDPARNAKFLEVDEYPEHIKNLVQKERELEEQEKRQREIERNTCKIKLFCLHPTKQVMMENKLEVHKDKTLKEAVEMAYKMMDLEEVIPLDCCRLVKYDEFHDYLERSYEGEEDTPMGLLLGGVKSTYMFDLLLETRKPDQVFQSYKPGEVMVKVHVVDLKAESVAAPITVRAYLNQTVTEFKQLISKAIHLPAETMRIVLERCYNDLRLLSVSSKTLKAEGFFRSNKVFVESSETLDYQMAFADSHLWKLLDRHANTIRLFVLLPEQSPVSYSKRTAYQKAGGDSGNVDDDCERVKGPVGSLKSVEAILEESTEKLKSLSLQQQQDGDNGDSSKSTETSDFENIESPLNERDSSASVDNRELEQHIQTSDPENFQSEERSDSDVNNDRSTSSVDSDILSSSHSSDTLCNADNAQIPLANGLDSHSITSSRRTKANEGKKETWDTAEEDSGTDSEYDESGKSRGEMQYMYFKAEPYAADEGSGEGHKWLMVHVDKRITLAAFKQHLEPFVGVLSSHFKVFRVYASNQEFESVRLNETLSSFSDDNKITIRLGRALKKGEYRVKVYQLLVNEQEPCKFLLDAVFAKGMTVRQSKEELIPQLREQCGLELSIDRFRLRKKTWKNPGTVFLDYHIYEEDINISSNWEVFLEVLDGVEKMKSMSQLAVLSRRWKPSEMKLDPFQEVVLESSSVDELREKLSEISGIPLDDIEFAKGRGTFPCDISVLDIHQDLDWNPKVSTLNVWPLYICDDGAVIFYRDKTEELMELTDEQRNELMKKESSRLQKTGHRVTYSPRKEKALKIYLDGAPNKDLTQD
In short: as §1

USP48 = molecular target: T3, USP48 (UniProt Q86UV5)
T3 sequence (whole entry): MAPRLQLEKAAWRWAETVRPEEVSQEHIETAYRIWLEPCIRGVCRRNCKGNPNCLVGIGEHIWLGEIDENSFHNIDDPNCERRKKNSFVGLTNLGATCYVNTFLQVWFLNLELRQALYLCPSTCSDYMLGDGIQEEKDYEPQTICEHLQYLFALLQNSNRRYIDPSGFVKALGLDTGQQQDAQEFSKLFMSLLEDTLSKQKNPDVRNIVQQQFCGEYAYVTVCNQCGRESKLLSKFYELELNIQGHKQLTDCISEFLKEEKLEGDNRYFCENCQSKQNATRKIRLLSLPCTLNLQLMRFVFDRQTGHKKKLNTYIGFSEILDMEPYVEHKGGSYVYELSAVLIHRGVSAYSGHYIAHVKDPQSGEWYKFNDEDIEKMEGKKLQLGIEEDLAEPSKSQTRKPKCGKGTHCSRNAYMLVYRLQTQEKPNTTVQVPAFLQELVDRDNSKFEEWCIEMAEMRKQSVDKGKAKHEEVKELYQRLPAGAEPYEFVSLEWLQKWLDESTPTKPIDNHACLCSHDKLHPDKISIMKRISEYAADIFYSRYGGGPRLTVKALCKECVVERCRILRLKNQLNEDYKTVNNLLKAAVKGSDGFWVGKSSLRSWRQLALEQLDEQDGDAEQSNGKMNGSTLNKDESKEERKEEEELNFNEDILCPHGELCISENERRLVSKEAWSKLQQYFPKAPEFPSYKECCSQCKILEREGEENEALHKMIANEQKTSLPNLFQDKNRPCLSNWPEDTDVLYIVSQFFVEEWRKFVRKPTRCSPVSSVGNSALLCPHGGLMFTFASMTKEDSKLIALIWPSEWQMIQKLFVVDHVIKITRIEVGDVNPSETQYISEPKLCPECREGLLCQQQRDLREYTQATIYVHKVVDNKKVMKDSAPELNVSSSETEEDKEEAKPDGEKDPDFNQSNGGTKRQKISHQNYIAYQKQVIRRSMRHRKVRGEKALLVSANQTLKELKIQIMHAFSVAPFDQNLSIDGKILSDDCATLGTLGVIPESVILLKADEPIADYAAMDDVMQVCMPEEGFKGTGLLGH
In short: as §1

USP5 = molecular target: T4, USP5 (UniProt P45974)
T4 sequence (whole entry): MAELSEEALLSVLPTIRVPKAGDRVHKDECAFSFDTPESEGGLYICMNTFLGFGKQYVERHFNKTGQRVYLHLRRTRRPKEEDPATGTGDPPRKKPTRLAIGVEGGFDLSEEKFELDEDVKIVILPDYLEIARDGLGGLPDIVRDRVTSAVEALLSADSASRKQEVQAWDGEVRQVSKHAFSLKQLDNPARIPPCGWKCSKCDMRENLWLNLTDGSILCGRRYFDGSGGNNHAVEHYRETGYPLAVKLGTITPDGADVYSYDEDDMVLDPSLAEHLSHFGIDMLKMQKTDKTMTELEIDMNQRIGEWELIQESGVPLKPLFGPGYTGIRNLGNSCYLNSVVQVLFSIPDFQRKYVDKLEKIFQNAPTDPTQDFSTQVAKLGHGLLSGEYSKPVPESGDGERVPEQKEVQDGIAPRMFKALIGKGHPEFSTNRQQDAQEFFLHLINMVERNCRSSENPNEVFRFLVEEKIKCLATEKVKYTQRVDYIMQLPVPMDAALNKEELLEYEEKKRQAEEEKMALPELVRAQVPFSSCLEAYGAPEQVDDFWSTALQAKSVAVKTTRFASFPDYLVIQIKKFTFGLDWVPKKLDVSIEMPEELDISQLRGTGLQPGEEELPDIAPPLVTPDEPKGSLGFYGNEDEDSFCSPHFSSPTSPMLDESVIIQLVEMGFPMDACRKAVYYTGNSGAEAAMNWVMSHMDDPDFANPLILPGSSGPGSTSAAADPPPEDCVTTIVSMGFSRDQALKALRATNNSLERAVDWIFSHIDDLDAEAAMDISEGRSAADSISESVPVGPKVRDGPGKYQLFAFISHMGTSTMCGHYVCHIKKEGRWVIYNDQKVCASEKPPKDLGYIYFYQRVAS
In short: as §1

USP54 = USP54 (UniProt Q70EL1)
USP54, sequence (Q70EL1 whole entry): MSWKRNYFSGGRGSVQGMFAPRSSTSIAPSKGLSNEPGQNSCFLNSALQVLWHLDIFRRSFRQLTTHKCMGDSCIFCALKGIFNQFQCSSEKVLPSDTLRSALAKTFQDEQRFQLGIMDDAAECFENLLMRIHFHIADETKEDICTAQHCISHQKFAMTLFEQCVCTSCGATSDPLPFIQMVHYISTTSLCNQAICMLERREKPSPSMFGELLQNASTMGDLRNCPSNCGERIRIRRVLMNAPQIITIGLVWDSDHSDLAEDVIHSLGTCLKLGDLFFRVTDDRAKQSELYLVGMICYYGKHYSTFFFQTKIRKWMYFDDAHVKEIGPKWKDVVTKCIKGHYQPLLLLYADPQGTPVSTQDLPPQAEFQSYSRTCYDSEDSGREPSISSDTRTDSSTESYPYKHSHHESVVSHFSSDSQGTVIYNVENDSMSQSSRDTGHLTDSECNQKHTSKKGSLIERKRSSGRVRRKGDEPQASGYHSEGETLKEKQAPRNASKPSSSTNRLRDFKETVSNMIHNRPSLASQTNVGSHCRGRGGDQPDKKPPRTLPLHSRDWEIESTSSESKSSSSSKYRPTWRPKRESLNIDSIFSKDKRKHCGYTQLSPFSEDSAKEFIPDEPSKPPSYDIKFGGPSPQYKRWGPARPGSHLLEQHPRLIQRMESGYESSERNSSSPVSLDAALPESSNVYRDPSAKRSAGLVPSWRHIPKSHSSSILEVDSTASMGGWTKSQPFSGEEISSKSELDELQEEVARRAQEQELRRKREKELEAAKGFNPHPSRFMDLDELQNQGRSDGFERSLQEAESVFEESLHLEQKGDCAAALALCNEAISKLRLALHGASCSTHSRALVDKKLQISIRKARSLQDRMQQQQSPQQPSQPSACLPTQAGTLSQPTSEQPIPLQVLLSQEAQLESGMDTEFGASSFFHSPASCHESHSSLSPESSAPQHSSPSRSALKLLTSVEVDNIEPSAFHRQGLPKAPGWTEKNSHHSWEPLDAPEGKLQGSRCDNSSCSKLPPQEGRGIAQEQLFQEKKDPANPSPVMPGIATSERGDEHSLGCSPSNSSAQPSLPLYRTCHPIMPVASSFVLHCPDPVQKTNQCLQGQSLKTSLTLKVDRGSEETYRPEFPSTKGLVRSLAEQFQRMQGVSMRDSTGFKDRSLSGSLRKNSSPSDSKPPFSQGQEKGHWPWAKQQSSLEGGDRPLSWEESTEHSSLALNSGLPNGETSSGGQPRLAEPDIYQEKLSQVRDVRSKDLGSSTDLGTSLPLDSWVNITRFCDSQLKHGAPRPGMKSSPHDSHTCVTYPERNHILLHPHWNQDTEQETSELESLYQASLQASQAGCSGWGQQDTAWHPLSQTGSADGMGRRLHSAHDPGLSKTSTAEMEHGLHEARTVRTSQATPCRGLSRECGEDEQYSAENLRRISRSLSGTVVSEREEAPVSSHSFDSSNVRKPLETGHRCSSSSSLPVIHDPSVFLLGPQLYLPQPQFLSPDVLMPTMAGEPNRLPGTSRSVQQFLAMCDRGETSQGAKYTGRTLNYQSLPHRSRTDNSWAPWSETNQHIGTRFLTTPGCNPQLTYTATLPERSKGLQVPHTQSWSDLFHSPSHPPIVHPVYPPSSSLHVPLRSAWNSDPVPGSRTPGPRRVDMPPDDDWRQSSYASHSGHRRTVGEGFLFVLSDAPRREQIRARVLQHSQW
In short: as §1

USP7 = USP7 (UniProt Q93009)
USP7, sequence (Q93009 whole entry, looked up): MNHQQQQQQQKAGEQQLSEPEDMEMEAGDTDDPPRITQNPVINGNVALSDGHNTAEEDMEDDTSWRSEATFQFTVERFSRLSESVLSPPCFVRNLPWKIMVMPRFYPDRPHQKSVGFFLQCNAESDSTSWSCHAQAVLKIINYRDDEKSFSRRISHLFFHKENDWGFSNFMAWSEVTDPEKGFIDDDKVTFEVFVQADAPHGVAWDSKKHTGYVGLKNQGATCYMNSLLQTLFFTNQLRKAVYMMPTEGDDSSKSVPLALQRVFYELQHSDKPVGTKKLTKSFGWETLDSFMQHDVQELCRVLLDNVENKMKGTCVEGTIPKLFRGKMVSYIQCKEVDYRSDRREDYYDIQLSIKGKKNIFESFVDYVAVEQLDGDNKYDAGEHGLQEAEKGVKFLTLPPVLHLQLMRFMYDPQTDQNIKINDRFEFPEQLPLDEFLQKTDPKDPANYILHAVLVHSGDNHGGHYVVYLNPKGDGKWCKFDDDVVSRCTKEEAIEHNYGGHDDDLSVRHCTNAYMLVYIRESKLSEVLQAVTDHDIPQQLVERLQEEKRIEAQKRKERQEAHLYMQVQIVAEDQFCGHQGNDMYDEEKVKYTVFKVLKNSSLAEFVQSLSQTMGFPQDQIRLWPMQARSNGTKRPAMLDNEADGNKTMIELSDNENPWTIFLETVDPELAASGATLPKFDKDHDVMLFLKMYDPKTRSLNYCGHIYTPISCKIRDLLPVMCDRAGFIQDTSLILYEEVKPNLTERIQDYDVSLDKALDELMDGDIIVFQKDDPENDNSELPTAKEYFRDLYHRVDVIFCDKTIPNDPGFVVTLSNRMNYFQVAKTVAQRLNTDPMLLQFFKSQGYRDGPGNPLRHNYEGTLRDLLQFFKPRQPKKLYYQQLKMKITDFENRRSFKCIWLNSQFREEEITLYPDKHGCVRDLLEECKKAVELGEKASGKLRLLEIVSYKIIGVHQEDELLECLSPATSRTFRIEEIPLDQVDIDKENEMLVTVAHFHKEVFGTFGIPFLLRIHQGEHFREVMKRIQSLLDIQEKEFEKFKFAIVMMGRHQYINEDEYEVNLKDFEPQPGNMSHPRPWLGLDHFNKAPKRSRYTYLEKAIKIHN
In short: as §1

USP8 = molecular target: T5, USP8 (UniProt P40818)
T5 sequence (whole entry): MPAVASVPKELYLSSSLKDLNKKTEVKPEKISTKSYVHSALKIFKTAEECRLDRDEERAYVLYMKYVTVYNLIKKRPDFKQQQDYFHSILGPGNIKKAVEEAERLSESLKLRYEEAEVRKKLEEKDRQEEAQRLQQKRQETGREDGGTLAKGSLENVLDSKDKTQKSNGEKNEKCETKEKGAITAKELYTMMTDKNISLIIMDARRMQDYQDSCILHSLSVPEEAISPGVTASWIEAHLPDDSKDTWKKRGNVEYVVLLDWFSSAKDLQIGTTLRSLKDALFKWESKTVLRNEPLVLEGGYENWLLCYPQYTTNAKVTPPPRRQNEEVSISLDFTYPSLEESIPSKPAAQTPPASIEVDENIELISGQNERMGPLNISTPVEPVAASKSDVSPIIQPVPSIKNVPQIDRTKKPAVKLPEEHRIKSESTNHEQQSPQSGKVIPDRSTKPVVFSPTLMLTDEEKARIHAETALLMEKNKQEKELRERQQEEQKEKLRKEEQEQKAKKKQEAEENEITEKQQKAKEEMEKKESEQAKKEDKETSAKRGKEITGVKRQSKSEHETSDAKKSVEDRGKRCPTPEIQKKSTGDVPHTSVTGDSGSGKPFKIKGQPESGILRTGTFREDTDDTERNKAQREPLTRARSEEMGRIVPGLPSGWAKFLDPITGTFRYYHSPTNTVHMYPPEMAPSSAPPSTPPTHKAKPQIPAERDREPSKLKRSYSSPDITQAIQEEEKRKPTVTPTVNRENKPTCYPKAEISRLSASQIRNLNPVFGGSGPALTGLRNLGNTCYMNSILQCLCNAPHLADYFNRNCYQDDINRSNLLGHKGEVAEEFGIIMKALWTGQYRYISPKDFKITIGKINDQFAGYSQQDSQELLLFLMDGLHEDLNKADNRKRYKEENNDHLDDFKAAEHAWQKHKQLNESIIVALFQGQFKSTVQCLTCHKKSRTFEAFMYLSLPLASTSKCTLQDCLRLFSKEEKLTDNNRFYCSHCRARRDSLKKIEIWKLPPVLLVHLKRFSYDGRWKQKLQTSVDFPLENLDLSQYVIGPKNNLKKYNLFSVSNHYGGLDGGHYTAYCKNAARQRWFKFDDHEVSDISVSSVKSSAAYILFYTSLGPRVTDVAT
In short: as §1

Measured: log2 ratio of Biotin-Ahx-Ub-VS probe labelling

C[C@@H](NC(=O)CCl)c1cccc(C#N)c1
inactive: USP42 0.213 | USP46 0.013 | USP47 -0.609 | USP48 -0.209 | USP5 0.067 | USP54 0.0518 | USP7 -0.0563 | USP8 -0.19
